For some assays here: Potency and affinity values are given separately.
What was measured:
Set-up in all cases: scale not given: direction of the effect not stated beside the values
[1] = biological target: Protein translocase subunit SecA (Escherichia coli (strain K12)) (UniProt P10408); test: Assay to Identify E. coli SecA ATPase Inhibitors; assay type: functional; settings: 30 µM
[2] = biological target: T1, Ubiquitin-activating enzyme e1, putative (Leishmania donovani (strain BPK282A1)) (UniProt E9BSI1); test: Leishmania donovani Ubiquitin Activating Enzyme (LdE1); assay type: functional; settings: 30 µM
T1 sequence (whole entry): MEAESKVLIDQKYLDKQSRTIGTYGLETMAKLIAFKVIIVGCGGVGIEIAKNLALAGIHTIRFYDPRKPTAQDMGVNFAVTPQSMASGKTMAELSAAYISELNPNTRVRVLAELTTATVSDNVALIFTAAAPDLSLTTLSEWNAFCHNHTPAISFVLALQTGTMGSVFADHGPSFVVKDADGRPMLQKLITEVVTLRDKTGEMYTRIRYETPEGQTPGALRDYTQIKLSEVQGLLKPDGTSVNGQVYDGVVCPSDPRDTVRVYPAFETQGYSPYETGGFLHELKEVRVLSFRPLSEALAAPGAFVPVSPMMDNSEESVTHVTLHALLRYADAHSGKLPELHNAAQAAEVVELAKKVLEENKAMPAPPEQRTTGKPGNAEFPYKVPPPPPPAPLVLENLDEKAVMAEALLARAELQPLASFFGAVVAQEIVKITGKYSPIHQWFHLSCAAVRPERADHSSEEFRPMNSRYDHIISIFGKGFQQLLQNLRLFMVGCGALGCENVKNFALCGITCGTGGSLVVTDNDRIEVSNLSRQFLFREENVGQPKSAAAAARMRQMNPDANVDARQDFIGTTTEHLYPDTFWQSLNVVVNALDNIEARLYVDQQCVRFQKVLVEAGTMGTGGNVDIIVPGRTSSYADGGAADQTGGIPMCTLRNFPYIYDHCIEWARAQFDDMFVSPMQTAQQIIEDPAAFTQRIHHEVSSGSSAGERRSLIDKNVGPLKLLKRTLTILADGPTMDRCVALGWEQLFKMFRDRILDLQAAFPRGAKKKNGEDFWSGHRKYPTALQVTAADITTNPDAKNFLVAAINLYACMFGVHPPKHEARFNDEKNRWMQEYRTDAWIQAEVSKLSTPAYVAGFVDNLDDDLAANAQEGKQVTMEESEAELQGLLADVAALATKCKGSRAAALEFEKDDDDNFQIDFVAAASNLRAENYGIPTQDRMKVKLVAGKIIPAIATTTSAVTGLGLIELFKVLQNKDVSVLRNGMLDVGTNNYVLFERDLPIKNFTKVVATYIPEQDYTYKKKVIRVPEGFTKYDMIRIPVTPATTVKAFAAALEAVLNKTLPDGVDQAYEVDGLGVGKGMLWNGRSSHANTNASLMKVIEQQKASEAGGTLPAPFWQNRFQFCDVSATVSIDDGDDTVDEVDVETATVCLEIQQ

[3] = biological target: AMP-activated protein kinase, AMPK (Homo sapiens) (UniProt P54646+O43741+P54619+Q9UGJ0+Q9Y478+Q13131+Q9UGI9); test: AMP-dependent Kinase enzyme assay. An in vitro enzyme assay that detects ADP turnover that is directly proportional to AMPK activity. This uses naive AMPK that is activated during the assay with MK-8722; assay type: functional; settings: 30 µM
[4] = biological target: Sialic acid-binding Ig-like lectin 9 (Homo sapiens) (UniProt Q9Y336); test: Hs-Siglec9 ALPHAscreen SOP 20170721; settings: 10 µM
Chain of Sialic acid-binding Ig-like lectin 9 (Homo sapiens) (Q9Y336 whole entry): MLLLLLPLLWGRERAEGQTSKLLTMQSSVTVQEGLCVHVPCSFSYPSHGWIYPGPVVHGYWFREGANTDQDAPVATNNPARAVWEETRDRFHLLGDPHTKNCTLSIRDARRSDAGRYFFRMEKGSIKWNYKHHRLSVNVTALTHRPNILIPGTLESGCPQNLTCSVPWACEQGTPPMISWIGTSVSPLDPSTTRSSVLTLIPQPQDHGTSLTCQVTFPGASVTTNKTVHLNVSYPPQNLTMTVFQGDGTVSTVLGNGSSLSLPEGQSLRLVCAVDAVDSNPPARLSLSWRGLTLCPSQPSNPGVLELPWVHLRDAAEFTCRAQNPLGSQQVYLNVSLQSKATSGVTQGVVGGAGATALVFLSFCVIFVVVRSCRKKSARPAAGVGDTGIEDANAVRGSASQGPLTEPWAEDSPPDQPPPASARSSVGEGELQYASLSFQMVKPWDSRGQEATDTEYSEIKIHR

Trypanosoma cruzi = test: Trypanosoma cruzi phosphomannomutase and mannose-1-phosphate guanylyltransferase assay; assay type: functional; settings: 10 µM
[5] = biological target: T2, Arginase-2, mitochondrial (Homo sapiens) (UniProt P78540); test: in vitro enzyme assay to detect the production of urea directly proportional to the activity of Arginase II; assay type: functional; settings: 33.3 µM; note: in the data most compounds retested in dose-response had high values
T2 sequence (whole entry): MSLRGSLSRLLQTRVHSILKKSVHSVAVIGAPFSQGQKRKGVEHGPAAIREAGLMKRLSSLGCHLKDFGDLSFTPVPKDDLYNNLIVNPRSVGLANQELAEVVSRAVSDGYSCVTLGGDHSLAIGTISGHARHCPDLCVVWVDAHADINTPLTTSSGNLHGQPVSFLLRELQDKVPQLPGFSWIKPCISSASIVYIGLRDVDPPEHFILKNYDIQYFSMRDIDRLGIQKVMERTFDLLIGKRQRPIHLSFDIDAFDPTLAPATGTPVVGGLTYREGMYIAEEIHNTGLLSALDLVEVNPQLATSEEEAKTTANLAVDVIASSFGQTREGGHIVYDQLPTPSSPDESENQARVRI

[6] = biological target: T3, Proteasome subunit beta (Trypanosoma cruzi) (UniProt O96673); test: Trypanosoma cruzi proteasome chymotrypsin-like activity (TcProtChymo) assay.; note: in the data most compounds retested in dose-response had high values; assay type: functional; settings: 9.37 µM
T3 sequence (whole entry): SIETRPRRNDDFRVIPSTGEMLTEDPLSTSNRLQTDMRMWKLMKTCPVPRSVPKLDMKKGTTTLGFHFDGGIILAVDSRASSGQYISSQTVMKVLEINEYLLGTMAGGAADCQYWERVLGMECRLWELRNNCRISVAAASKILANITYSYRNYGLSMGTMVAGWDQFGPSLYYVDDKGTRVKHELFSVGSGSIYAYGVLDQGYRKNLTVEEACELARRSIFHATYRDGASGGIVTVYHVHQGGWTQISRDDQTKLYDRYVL

Homo sapiens = species on record: Homo sapiens; test: To identify inhibition of the IFN signalling (Jak-Stat) pathway via expression of an eGFP reporter gene under the control of an IFN-stimulated response element (ISRE) containing MxA promoter.; assay type: functional; settings: 30 µM
[7] = biological target: T4, Tyrosyl-tRNA synthetase, putative (Trypanosoma cruzi (strain CL Brener)) (UniProt Q4DSP6); test: Trypanosoma cruzi tyrosyl tRNA synthetase (TcYRS) _High Tyrosine SOP; assay type: functional; settings: 30 µM; note: in the data most compounds retested in dose-response had high values
T4 sequence (whole entry): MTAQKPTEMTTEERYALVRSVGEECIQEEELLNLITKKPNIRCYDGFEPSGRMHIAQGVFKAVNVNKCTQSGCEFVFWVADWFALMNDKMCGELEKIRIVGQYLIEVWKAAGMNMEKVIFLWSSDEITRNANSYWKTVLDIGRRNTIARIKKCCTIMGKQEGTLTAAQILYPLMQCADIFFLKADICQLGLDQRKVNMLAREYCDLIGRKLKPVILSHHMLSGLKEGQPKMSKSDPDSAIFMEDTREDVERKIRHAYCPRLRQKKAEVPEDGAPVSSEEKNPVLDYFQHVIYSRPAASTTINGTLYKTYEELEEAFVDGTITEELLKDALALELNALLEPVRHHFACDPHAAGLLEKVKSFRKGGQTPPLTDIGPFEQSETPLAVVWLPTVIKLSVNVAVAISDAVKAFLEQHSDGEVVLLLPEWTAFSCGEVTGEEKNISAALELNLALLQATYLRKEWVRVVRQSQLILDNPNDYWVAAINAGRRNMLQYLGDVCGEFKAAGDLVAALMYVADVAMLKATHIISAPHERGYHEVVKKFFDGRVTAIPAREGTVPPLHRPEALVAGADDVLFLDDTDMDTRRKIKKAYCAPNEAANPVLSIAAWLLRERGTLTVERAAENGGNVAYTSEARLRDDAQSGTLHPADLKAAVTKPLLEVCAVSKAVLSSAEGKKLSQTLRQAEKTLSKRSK

[8] = biological target: T4, Tyrosyl-tRNA synthetase, putative (Trypanosoma cruzi (strain CL Brener)); test: Trypanosoma cruzi tyrosyl tRNA synthetase (TcYRS) SOP; assay type: functional; settings: 30 µM
[9] = biological target: Chromo domain-containing protein 1 (Saccharomyces cerevisiae (strain ATCC 204508 / S288c) (Baker's yeast)) (UniProt P32657); test: ScCHD-1 Enzyme Inhibition Assay; assay type: functional; settings: 30 µM; note: in the data most compounds retested in dose-response had high values
Chain of Chromo domain-containing protein 1 (Saccharomyces cerevisiae (strain ATCC 204508 / S288c) (Baker's yeast)) (P32657 whole entry, the tested form may be a part): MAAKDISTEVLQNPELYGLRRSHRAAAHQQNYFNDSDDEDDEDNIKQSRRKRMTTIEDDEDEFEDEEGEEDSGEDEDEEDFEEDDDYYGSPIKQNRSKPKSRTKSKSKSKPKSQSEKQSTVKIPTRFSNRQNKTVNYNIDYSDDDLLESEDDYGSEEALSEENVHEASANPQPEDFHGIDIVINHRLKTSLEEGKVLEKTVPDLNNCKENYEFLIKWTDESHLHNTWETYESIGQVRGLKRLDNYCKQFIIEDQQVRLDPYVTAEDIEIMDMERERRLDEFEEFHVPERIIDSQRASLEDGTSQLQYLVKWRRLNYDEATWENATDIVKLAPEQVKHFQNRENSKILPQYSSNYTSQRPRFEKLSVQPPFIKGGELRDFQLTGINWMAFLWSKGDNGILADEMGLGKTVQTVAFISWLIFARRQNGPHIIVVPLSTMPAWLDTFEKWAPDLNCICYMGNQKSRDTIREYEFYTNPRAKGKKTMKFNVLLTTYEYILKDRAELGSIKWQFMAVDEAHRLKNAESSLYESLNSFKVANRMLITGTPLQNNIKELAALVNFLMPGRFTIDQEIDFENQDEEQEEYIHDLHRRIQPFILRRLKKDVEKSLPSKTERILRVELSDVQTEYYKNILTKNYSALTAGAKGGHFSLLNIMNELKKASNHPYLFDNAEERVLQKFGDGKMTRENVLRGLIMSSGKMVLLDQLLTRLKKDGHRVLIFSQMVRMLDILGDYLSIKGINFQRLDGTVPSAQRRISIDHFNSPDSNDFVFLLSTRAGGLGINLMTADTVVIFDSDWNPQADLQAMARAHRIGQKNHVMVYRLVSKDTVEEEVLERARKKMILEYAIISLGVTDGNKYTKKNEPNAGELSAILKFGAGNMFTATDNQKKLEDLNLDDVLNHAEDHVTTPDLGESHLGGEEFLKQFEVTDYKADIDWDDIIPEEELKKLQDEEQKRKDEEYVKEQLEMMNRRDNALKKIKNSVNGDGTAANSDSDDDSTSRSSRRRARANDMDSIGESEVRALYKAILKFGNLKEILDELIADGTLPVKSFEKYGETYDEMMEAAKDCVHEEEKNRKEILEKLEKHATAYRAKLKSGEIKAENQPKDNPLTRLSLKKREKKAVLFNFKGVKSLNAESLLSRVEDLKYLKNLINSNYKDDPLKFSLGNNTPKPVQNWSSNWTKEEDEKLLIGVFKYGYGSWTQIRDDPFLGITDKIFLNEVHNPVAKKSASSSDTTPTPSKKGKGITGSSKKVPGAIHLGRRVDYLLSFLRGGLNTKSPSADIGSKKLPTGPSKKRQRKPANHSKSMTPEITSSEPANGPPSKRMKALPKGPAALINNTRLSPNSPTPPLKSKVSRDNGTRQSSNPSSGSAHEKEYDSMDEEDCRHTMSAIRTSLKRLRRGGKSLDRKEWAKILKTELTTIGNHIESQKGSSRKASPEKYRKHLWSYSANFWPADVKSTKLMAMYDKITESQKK

Chain of Protein translocase subunit SecA (Escherichia coli (strain K12)) (P10408 whole entry): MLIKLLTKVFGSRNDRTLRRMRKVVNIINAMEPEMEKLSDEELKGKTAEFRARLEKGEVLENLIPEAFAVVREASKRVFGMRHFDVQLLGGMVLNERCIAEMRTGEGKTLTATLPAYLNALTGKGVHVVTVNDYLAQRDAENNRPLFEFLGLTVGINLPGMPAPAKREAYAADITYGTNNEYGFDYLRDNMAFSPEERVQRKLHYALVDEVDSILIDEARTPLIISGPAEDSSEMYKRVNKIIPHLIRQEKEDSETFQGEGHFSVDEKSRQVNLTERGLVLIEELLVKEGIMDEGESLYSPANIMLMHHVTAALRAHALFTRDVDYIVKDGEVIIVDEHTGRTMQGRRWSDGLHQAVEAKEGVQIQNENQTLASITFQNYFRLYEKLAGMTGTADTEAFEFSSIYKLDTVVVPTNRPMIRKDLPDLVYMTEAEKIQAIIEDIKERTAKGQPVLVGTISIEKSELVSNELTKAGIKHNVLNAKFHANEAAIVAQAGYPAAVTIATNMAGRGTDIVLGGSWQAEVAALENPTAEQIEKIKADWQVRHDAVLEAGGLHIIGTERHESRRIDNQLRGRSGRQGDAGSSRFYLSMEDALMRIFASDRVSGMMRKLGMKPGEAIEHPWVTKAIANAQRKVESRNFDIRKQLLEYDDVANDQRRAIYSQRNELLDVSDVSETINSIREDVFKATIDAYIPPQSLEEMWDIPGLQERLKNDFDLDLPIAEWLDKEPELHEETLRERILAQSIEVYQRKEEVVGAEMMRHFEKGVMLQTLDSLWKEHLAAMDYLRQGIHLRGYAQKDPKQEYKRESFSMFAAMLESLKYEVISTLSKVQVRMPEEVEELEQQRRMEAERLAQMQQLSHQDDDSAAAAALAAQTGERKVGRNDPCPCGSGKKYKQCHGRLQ

| SMILES | Percent Effect [1] [%] | Percent Effect [2] [%] | Percent Effect [3] [%] | Percent Effect [4] [%] | Percent Effect (Trypanosoma cruzi) [%] | Percent Effect [5] [%] | Percent Effect [6] [%] | Percent Effect (Homo sapiens) [%] | Percent Effect [7] [%] | Percent Effect [8] [%] | Percent Effect [9] [%] |
| --- | --- | --- | --- | --- | --- | --- | --- | --- | --- | --- | --- |
| CC(O)CN1CCC(CNCc2c[nH]nc2C(C)(C)C)CC1 (stereo unspecified) | -6.44 | 18.9 | -5.82 | 1.39 | -6.7 | -2 | 11.9 | 13.9 | 4.43 | 3.7 | -9.13 |
| Cn1c(C2CC2)nc2c1CCN(CC(=O)Nc1nncs1)C2 | -2.25 | -2.6 | 0.616 | 7.43 | -2.06 | -11.4 | 3.72 | -9.48 | 4.85 | 7.32 | -5.21 |
| Fc1cccc(-c2nc(CN3CCCCC3Cn3cncn3)co2)c1 (stereo unspecified) | -2.29 | 7.59 | 1.61 | 1.08 | 7.65 | 1.52 | 1.72 | -27.5 | 3.45 | 13.9 | -6.86 |
| CCc1nc(CN(C(C)=O)C2CCN(Cc3cnc(C)cn3)C2)no1 (stereo unspecified) | -1.41 | 22.8 | -8.69 | -10.4 | -3.31 | 4.18 | 5.16 | 27.4 | 4.43 | 13.9 | -6.99 |
| CN(Cc1cccc(F)c1)C(=O)CN1CCCCC1Cn1cncn1 (stereo unspecified) | -1.08 | -2.6 | -0.897 | 5.97 | 1.08 | -4.14 | 9.32 | -1.75 | 4.3 | -1.24 | -0.771 |
| CC(C)CCN1CCN(Cc2nc(C3CC3)no2)CC1 | -7.83 | -2.7 | 1.67 | -0.524 | 1.17 | -0.417 | 9.38 | 2.9 | 2.97 | -3.66 | -0.984 |
| CCc1nccn1C1CCCN(C(=O)Cc2n[nH]c3ccccc23)C1 (stereo unspecified) | -3.99 | 3.8 | 8.48 | 8.66 | -4.62 | 3.66 | -0.858 | 1.26 | 2.08 | 15.2 | -2.38 |
| CNCC(=O)N1CCCC(c2cccc(Nc3nc(C)cc(C)n3)n2)C1 (stereo unspecified) | -3.22 | 28.4 | 6.16 | -10.1 | 3.56 | -5.34 | 14.3 | 22 | 3.23 | 11.7 | -21.5 |
| Cc1nc(C2CCCN2C(=O)c2cnns2)no1 (stereo unspecified) | -3.1 | 13.2 | 3.2 | 4.23 | -0.564 | 9.96 | 12.9 | 3.69 | 5.39 | 17.1 | -6.62 |
| c1coc(-c2noc(CN3CCCC(Cn4cncn4)C3)n2)c1 (stereo unspecified) | -6.64 | 7.59 | -3.53 | 4.26 | 6.14 | -3.04 | 2.05 | 3.63 | -1.48 | 11.4 | -5.56 |
| CN(C)C(=O)N1CCN(Cc2noc(Cc3ccccc3)n2)CC1 | -2.44 | 0 | -1.46 | 6.32 | -0.661 | -2.28 | -0.409 | -0.594 | 2.46 | -3.8 | -2.99 |
| O=C(NCCN1CCNCC1)c1nc2ccccc2c(=O)[nH]1 | 3.26 | 9.33 | 2.04 | -5.44 | -7.47 | -10.7 | 12 | -0.251 | 4.23 | 12.8 | -7.33 |
| CC(C)c1nnc2n1CCN(CC(=O)N1CCc3ccccc3C1)C2 | -3.76 | 2.63 | -2.4 | 1.05 | 6.01 | -1.53 | -0.167 | 5.07 | 7.35 | 9.76 | -9.88 |
| CO[C@H]1CCN(c2ncccn2)[C@H]1Cc1ccccc1 | 1.4 | 2.6 | -1.1 | 7.23 | -3.25 | -13.8 | 16 | 13.8 | 5.38 | 8.64 | -1.72 |
| Cc1ccc(NC2CCN(C(=O)c3c(C)noc3C)CC2)nn1 | -4.36 | 13.2 | 0.922 | 9.85 | 7.33 | -0.766 | 3.68 | -4.46 | 3.43 | 12.2 | -7.4 |
| O=C(NCC1CC1)C1CN(C(=O)c2cccs2)CC12CCOCC2 (stereo unspecified) | -8.31 | 16 | 2.41 | 3.43 | 0.579 | -52.5 | 4.62 | -9.4 | 5.21 | -47.5 | -5.08 |
